Results published in PubChem BioAssay (EPA / NIEHS).
Results filed as inconclusive are left out. Active and inactive are the calls of the source. Rule for the calls: active = hit-call score of the fitted dose curve at least 0.9, where 1 is the maximum; inconclusive = response in the unintended direction; inactive = score below 0.9.

Tests used:
[1] = biological target: Cellular tumor antigen p53 (Homo sapiens) (UniProt P04637); assay: TOX21_p53_BLA_p2_ratio: Tox21 HCT-116 p53 Agonism Beta-lactamase Assay, Ratio, Phase 2 (AID 2283592)
Summary of the method: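 HCT-116 cells with p53-responsive beta-lactamase reporter, 4000 cells/well, preincubated 5 h, then compound in DMSO (217-fold dilution) for 16 h at 37C. CCF4-AM substrate 2 h at room temperature; 460/530 nm emission ratio fitted upward versus DMSO.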

[2] = biological target: Cellular tumor antigen p53 (Homo sapiens) (UniProt P04637); assay: TOX21_p53_BLA_p3_ratio: Tox21 HCT-116 p53 Agonism Beta-lactamase Assay, Ratio, Phase 3 (AID 2283596)
Summary of the method: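 HCT116 p53-bla cells (4000/well) given compound in DMSO (217-fold dilution) after 5 h, incubated 16 h at 37C. CCF4-AM substrate 2 h at room temperature; 460/530 nm emission ratio, gain fitted against DMSO.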

[3] = biological target: Cellular tumor antigen p53 (Homo sapiens) (UniProt P04637); assay: TOX21_p53_BLA_p5_ratio: Tox21 HCT-116 p53 Agonism Beta-lactamase Assay, Ratio, Phase 5 (AID 2283599)
Summary of the method: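 HCT-116 p53-bla cells (4000/well) plated 5 h, dosed with compound (217-fold DMSO dilution) for 16 h at 37 C; CCF4-AM substrate 2 h at room temperature. Activity is the 460/530 nm emission ratio (405 nm excitation), fitted in gain-of-signal direction versus DMSO.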

[4] = biological target: Cellular tumor antigen p53 (Homo sapiens) (UniProt P04637); assay: TOX21_p53_BLA_p4_ratio: Tox21 HCT-116 p53 Agonism Beta-lactamase Assay, Ratio, Phase 4 (AID 2283601)
Summary of the method: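 HCT-116 p53 beta-lactamase reporter cells (4000/well) preincubated 5 h, then compound (217-fold dilution of DMSO stock) for 16 h at 37C. CCF4-AM substrate added 2 h at room temperature; 460/530 nm emission ratio fitted upward versus DMSO.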

[5] = Tanguay_ZF_120hpf_MORT_legacy: (Legacy) Oregon State University Tanguay Lab 120 Hour Post-fertilization zebrafish Assay for Mortality (AID 2283633);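 for AC50: fitted as increase in binary mortality versus DMSO negative control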
Summary of the method: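 Dechorionated Tropical 5D wild-type zebrafish embryos, one per well from 6 hpf, static exposure in 0.64% DMSO at 28C until 120 hpf. Mortality scored as binary by brightfield microscopy at 24 and 120 hpf.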

[6] = Tanguay_ZF_120hpf_YSE_legacy: (Legacy) Oregon State University Tanguay Lab 120 Hour Post-fertilization zebrafish Assay for Yolk Sac Edema (AID 2283634)
Summary of the method: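 Dechorionated Tropical 5D wild-type zebrafish embryos were exposed statically, one per well, from 6 to 120 hpf at 28C in 0.64% DMSO. Yolk sac edema was scored present/absent by brightfield at 120 hpf, and dead embryos were excluded.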

[7] = Tanguay_ZF_120hpf_AXIS_legacy: (Legacy) Oregon State University Tanguay Lab 120 Hour Post-fertilization zebrafish Assay for Body Axis Malformation (AID 2283635)
Summary of the method: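 Dechorionated wild-type Tropical 5D zebrafish embryos, one per well, statically exposed from 6 hpf to 120 hpf at 28C in 0.64% DMSO final. Body axis malformation scored present/absent by brightfield microscopy at 120 hpf; dead embryos excluded.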

[8] = Tanguay_ZF_120hpf_EYE_legacy: (Legacy) Oregon State University Tanguay Lab 120 Hour Post-fertilization zebrafish Assay for Eye Malformation (AID 2283636);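 note: binary presence or absence of eye malformation scored by brightfield in 120 hpf larvae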
Summary of the method: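 Dechorionated Tropical 5D zebrafish embryos, one per well from 6 hpf, static exposure to 120 hpf at 28C, 0.64% DMSO. Eye malformation scored present/absent by brightfield; dead embryos not scored.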

[9] = Tanguay_ZF_120hpf_SNOU_legacy: (Legacy) Oregon State University Tanguay Lab 120 Hour Post-fertilization zebrafish Assay for Snout Malformation (AID 2283637)
Summary of the method: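 Dechorionated tropical 5D wild-type zebrafish embryos exposed statically from 6 to 120 hpf at 28C, one per well, in 0.64% DMSO. Snout malformation scored as present/absent by brightfield at 120 hpf; dead embryos not scored.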

[10] = Tanguay_ZF_120hpf_JAW_legacy: (Legacy) Oregon State University Tanguay Lab 120 Hour Post-fertilization zebrafish Assay for Jaw Malformation (AID 2283638);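 for AC50: active means more embryos with jaw malformation than DMSO controls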
Summary of the method: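 Dechorionated Tropical 5D wild-type zebrafish embryos, one per well, exposed statically from 6 hpf to 120 hpf at 28C in 0.64% DMSO. Jaw malformation was scored by brightfield microscopy as present or absent. It was not scored in dead embryos.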

[11] = Tanguay_ZF_120hpf_OTIC_legacy: (Legacy) Oregon State University Tanguay Lab 120 Hour Post-fertilization zebrafish Assay for Otic Vesicle Malformation (AID 2283639)
Summary of the method: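 Tropical 5D wild-type zebrafish embryos statically exposed in 0.64% DMSO at 28C until 120 hpf; 5uM trimethyltin chloride as positive control. Otic vesicle malformation scored present/absent by brightfield; dead embryos not scored; gain fitted versus DMSO.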

[12] = Tanguay_ZF_120hpf_PE_legacy: (Legacy) Oregon State University Tanguay Lab 120 Hour Post-fertilization zebrafish Assay for Pericardial Edema (AID 2283640)
Summary of the method: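 Tropical 5D wild-type zebrafish embryos were statically exposed until 120 hpf at 28C, with 0.64% DMSO final. Pericardial edema was scored by brightfield as present or absent; endpoints were not scored in dead embryos.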

[13] = Tanguay_ZF_120hpf_SOMI_legacy: (Legacy) Oregon State University Tanguay Lab 120 Hour Post-fertilization zebrafish Assay for Somite Malformation (AID 2283647)
Summary of the method: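 Dechorionated Tropical 5D wild-type zebrafish embryos, one per well from 6 hpf, statically exposed at 28C to 120 hpf in 0.64% DMSO; somite malformation scored present/absent by brightfield; trimethyltin 5 uM positive control; dead embryos not scored.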

[14] = Tanguay_ZF_120hpf_PFIN_legacy: (Legacy) Oregon State University Tanguay Lab 120 Hour Post-fertilization zebrafish Assay for Pectoral Fin Malformation (AID 2283648);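 note: each larva judged yes or no for fin defect by brightfield with dead larvae skipped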
Summary of the method: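 Dechorionated Tropical 5D wild-type zebrafish embryos, one per well, statically exposed from 6 to 120 hpf at 28C with 0.64% DMSO final. Pectoral fin malformation scored present/absent by brightfield at 120 hpf; not scored in dead embryos.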

[15] = Tanguay_ZF_120hpf_BRAI_legacy: (Legacy) Oregon State University Tanguay Lab 120 Hour Post-fertilization zebrafish Assay for Brain Malformation (AID 2283641)
Summary of the method: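 Tropical 5D wild-type zebrafish embryos exposed statically until 120 hpf at 28C, 0.64% DMSO final, sealed and dark. Brain malformation scored present/absent by brightfield at 120 hpf; dead embryos excluded. Trimethyltin chloride 5uM positive control.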

[16] = Tanguay_ZF_120hpf_CFIN_legacy: (Legacy) Oregon State University Tanguay Lab 120 Hour Post-fertilization zebrafish Assay for Caudal Fin Malformation (AID 2283649)
Summary of the method: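 Dechorionated Tropical 5D wild-type embryos, one per well from 6 hpf, static exposure to 120 hpf at 28C in 0.64% DMSO. Caudal fin malformation scored by brightfield as present/absent; not scored in dead embryos.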

[17] = Tanguay_ZF_120hpf_PIG_legacy: (Legacy) Oregon State University Tanguay Lab 120 Hour Post-fertilization zebrafish Assay for Pigmentation Malformation (AID 2283650)
Summary of the method: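 Dechorionated Tropical 5D wild-type embryos, one per well from 6 hpf, statically exposed at 28C in the dark until 120 hpf, 0.64% DMSO final. Pigmentation scored present/absent by brightfield microscopy; dead embryos not scored; fitted versus DMSO.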

[18] = Tanguay_ZF_120hpf_CIRC_legacy: (Legacy) Oregon State University Tanguay Lab 120 Hour Post-fertilization zebrafish Assay for Circulatory Malformation (AID 2283651)
Summary of the method: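 Dechorionated wild-type 5D zebrafish embryos, one per well, statically exposed from 6 to 120 hpf at 28C with 0.64% DMSO; circulatory malformation scored present/absent by brightfield microscopy at 120 hpf, dead embryos excluded.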

[19] = TOX21_p53_BLA_p5_viability: Viability Assessment in the Tox21 HCT-116 p53 Agonism Beta-lactamase Assay, Phase 5 (AID 2283600)
Summary of the method: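 HCT-116 p53 beta-lactamase reporter cells, 4000/well, were exposed to compound (pin transfer, 217-fold dilution) for 16 hours at 37C. Cellular ATP was read by CellTiter-Glo luminescence after 30 min at room temperature.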

[20] = TOX21_p53_BLA_p4_viability: Viability Assessment in the Tox21 HCT-116 p53 Agonism Beta-lactamase Assay, Phase 4 (AID 2283597);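 note: hits lower the luminescence signal meaning cytotoxicity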
Summary of the method: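 HCT-116 p53-bla cells, 4000/well, dosed after 5 h attachment and incubated 16 h at 37 °C, 5% CO2. Viability from CellTiter-Glo ATP luminescence after 30 min at room temperature, taken after the beta-lactamase read; loss of signal indicates cytotoxicity.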

Measured: AC50

Chain of Cellular tumor antigen p53 (Homo sapiens) (P04637 whole entry, looked up): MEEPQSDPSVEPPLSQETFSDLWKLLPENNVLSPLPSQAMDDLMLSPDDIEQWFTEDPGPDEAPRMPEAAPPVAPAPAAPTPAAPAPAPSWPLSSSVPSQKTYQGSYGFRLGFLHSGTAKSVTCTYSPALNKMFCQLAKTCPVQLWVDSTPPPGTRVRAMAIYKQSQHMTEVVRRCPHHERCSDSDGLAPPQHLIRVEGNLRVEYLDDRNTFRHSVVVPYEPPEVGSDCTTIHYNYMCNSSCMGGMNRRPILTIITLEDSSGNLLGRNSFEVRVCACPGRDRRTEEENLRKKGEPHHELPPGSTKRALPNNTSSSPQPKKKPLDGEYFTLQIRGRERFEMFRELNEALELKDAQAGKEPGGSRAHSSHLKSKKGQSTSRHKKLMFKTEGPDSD

CC(=O)S[C@H](C(=O)N[C@H]1Cc2ccccc2[C@H]2CCC[C@@H](C(=O)O)N2C1=O)C(C)C
not listed: [15] | [16] | [17] | [18] | [19] | [20]
inactive: all other assays above

CCCCc1nc2cccnc2n1Cc1ccc(-c2ccccc2-c2nnn[nH]2)cc1
not listed: [7] | [19] | [20]
inactive: all other assays above

CCCCCCC(CCCCCCCCCCC(=O)OCC(COC(C)=O)OC(C)=O)OC(C)=O (stereo not given)
not listed: [2] | [7] | [18] | [20]
inactive: all other assays above

C=CCc1ccc(OC)c(OC)c1
not listed: [5] | [7] | [16] | [20]
inactive: all other assays above

O=C(N[C@@H](c1ccccc1)[C@@H]1CCCCN1)c1cccc(C(F)(F)F)c1Cl
active: [5] 26.6 µM
not listed: [1] | [2] | [3] | [4] | [19] | [20]
inactive: all other assays above

COc1ccc(OC(F)(F)F)cc1CN[C@H]1CCCN[C@H]1c1ccccc1
active: [20] 62.1 µM | [4] 82.3 µM | [5] 25 µM
not listed: [2] | [13]
inactive: all other assays above

CC(C)(O)c1ccc(CNC(=O)c2cccnc2Oc2ccc(F)cc2)cc1
not listed: [3] | [4] | [7] | [18]
inactive: all other assays above

CO[C@@H]1COCC[C@@H]1N[C@@H]1CC[C@@](C(=O)N2CCc3ncc(C(F)(F)F)cc3C2)(C(C)C)C1
not listed: [1] | [2] | [3] | [4] | [7] | [20]
inactive: all other assays above

O=[Si]=O
not listed: [1] | [2] | [3] | [19]
inactive: all other assays above

CC(C)c1cccc(C(C)C)c1NC(=O)NS(=O)(=O)c1cc(C(C)(C)O)co1
not listed: [1] | [2] | [3] | [7] | [13] | [19] | [20]
inactive: all other assays above

CC(C)(C)c1ccccc1
active: [5] 13.1 µM | [9] 5.01 µM | [10] 4.3 µM
not listed: [1] | [4] | [17]
inactive: all other assays above

CCCCC(CC)CO (stereo not given)
not listed: [7] | [13] | [17] | [20]
inactive: all other assays above

CS(=O)(=O)c1ccc([C@@H](C[C@H]2CCC(=O)C2)C(=O)Nc2cnccn2)cc1Cl
not listed: [1] | [3] | [7] | [15] | [20]
inactive: all other assays above

CCCCCCCCCCCCCCCCO
not listed: [1] | [2] | [3] | [4] | [19] | [20]
inactive: all other assays above

O=C1CCCCC1
not listed: [1] | [2] | [3] | [4] | [19] | [20]
inactive: all other assays above

CCCCCCC(C=O)=Cc1ccccc1
not listed: [1] | [2] | [3] | [4] | [16] | [19] | [20]
inactive: all other assays above

NC1CCCCC1
not listed: [1] | [2] | [3] | [4] | [13] | [14] | [19] | [20]
inactive: all other assays above
